# G9a inh – qHTS Assay for Inhibitors of Histone Lysine Methyltransferase G9a. Histone-lysine N-methyltransferase EHMT2 (Homo sapiens), Q96KQ7. G9a H3K9 monomethylation, AlphaScreen, 2 h. Potency, µM (series often up to 102 µM), for the others: top-dose activity, negative = inhibition, most hits filed as inhibitors. hit rate 8.8% among 350,000; further: potency means the concentration at half of the fitted maximal effect; on the % scale 0 is the no-effect control and ±100 the full control effect; nearly all actives have a fitted effect of over 75% in size
#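 AlphaScreen read-out: biotin-H3K9 peptide (500 nM) methylation by 20 nM enzyme with 20 uM SAM, 2 h at room temperature after 15 min compound preincubation; anti-monomethyl H3K9 antibody plus donor/acceptor beads, 10 min dark.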
# BAZ2B block – qHTS Assay for Inhibitors of BAZ2B; AlphaScreen BAZ2B-H3K14Ac peptide displacement; Potency, µM (series often up to 114 µM), for inactives: at the highest dose activity change, negative = inhibition, hits mostly inhibitors; hit rate 4.4% among 360,000; further: potency means the concentration at half of the fitted maximal effect; on the % scale 0 is the no-effect control and ±100 the full control effect; nearly all actives have a fitted effect of over 60% in size
#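 Complex of BAZ2B and biotin-H3K14Ac (50 nM apiece) forms over 30 min at RT, then faces library compounds up to 110 uM for another 30 min; AlphaScreen beads added, 20 min dark incubation, luminescence read.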
# Six1-Eya2 inh – qHTS Assay for Inhibitors of the Six1/Eya2 Interaction; AlphaScreen GST-Six1/His-Eya2 binding, biochemical; hits give low values; activity change, % (no concentration beside the values); hit rate 0.56% among 360,000; in the data active means activity change below about -65%; inconclusive means mostly about -30% to -63%; further: on the % scale 0 is the no-effect control and ±100 the full control effect
#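 AlphaScreen with GST-Six1 and His-Eya2 (5X mix: 250 nM and 500 nM), glutathione donor and nickel acceptor beads; buffer 50 mM Tris pH 8.0, 300 mM NaCl, 1 mM TCEP; 1 h at 37 C in the dark.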
# CtBP-E1A blk – qHTS Assay for Inhibitors of the CtBP/E1A Interaction | CtBP / adenovirus E1A interaction (AlphaScreen) | AlphaScreen GST-E1A/His-CtBP binding, 1536-well; hits give low values | activity change, % (test concentration not listed) | hit rate 0.49% among 340,000; in the data active means activity change below about -65%; inconclusive means mostly about -30% to -63%; further: on the % scale 0 is the no-effect control and ±100 the full control effect
#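 AlphaScreen with 125 nM GST-E1A and 125 nM His-CtBP (5X stocks) in Tris pH 8.0, 300 mM NaCl, BSA, Tween 20, TCEP. Compounds preincubated 2 h at 37 deg C, then glutathione donor/nickel acceptor beads added for 1 h at 37 deg C in dark.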
# HP1b chromo inh – HTS for Inhibitors of HP1-beta Chromodomain Interactions with Methylated Histone Tails. Chromobox protein homolog 1 (Homo sapiens), P83916. AlphaScreen HP1-beta / biotin-H3K9me3 peptide binding. hit rate 0.56% among 390,000. AID 540317, 2011. Potency, µM (top dose mostly 114 µM), for inactives: top-dose activity change, negative = inhibition, actives largely listed as inhibitors; further: potency means the concentration at half of the fitted maximal effect; nearly all actives have a fitted effect of over 70% in size
#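 Compound inhibition of the preformed complex between 50 nM HP1-beta and 50 nM biotinylated H3K9me3 peptide was read by AlphaScreen. Buffer was PBS pH 7.4 with 0.01% Tween-20. Incubations ran 30 min at room temperature, with 10 ug/mL donor/acceptor beads.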
# JMJD2A Tudor – qHTS Assay for Inhibitors of JMJD2A-Tudor Domain; Lysine-specific demethylase 4A (Homo sapiens), O75164; hit rate 4.4% among 390,000; Potency, µM (titrated, usually from 114 µM), for inactives: top-dose activity change, negative = inhibition, actives largely listed as inhibitors; AlphaScreen JMJD2A-Tudor / H3K4me3 peptide binding; further: potency means the concentration at half of the fitted maximal effect; on the % scale 0 is the no-effect control and ±100 the full control effect; nearly all actives have a fitted effect of over 50% in size
# * = called active by the depositor; u = inconclusive; x = no result shown; [ ] = dose if it differs, or a comment. Rows were chosen to be rich in hits. Some 10% of all compounds tested hit in one or more screens of this group. Unless noted, the call rests on the fitted dose curve; in most records, active means well fitted inhibition curve with a large enough effect; inconclusive means small, poorly fitted or top-dose-only effect; inactive means no such curve, though single readings can be large or run the other way.
SMILES,G9a inh,BAZ2B block,Six1-Eya2 inh,CtBP-E1A blk,HP1b chromo inh,JMJD2A Tudor
CCOc1ccccc1-n1nnnc1SCC(=O)NC(=O)NCc1ccco1,79.4µM*,50.1µM*,-12.1,3.4,-1.2%,u
Cc1ccc(/C=N/NC(=O)c2nnn(-c3nonc3N)c2C(C)C)s1,73.5%,-16.7%,-0.1,x,53.2%,19.1%
CC1CCc2c(sc(NC(=O)c3nc4ncccn4n3)c2C#N)C1 (stereo not given),3.16µM*,-24.8%,1.3,8.1,u,u
Cc1ccc(C(=O)Nc2nc(=O)n(C)s2)cc1,x,-23.8%,9.1,-2.2,-2.1%,-9.2%
Cc1c(CNCCCc2ccccc2)c(C(=O)O)c(C)n1Cc1ccc(Cl)cc1,-1.7%[59 µM],u,x,x,-5.3%,u
N=C1/C(=C/c2ccco2)C(=O)N=C2SC(CC(=O)N3CCCC3)=NN12,39.8µM*,u,-4.0,-2.4,-4.0%,79.4µM*
Cc1cc(N(C)C)ccc1N=Nc1ccc2ncccc2c1,-46.7%[2.33 µM],3.16µM*,-83.5*,x,8.91µM*,6.31µM*
CS(=O)(=O)/C=C/c1nc(Nc2cc(F)cc(F)c2)c2ncn(CC(F)F)c2n1,x,x,x,x,x,-19.2%
C=CCNC(=O)c1sc(=S)n(-c2ccc(C(=O)OCC)cc2)c1N,3.16µM*,u,-23.4,-14.8,u,u
O=C(NCCCn1ccnc1)Nc1ccc(Cl)c(Cl)c1,-4.4%[59 µM],39.8µM*,u,-16.9,24.3%,u
CCOC(=O)c1c(C)n(-c2ccc(C)cc2)c2ccc(OCC(O)CNCCCO)cc12 (stereo not given),8.91µM*,u,-6.9,-17.7,-21.1%,u
COc1ccccc1CNC(=O)CCCn1c(=O)c2cccn2c2ccccc21,8.9%[59 µM],4.4%,x,x,88.0%,-30.9%
CCCCCOc1ccc(C(=O)CCC(=O)N2CCCC2)cc1,17.0%,20.6%,12.1,-0.4,-13.8%,-15.0%
O=C(O)CCC(=O)N1CCN(S(=O)(=O)c2ccc3ccccc3c2)CC1,-7.7%,-10.0%,12.9,0.7,30.4%,6.3%
Cc1ccc2c(C)c(C(=O)N(Cc3ccc(N(C)C)cc3)Cc3ccco3)oc2c1C,11.2µM*,10µM*,x,x,-25.0%,17.8µM*
N#CC1=C(N)SC(N)=C(C#N)C1c1ccc(C(F)(F)F)cc1,2.51µM*,-31.5%,x,x,x,x
COc1cc([C@H]2Oc3c(OC)cc(CCCO[C@@H]4O[C@H](CO)[C@@H](O)[C@H](O)[C@H]4O)cc3[C@@H]2CO)ccc1O,-8.3%[12.7 µM],6.5%,-3.4,2.6,39.8%,-9.5%
N#CC1(NC(=O)COc2ccc(S(=O)(=O)N3CCCC3)cc2[N+](=O)[O-])CCCCC1,14.1µM*,-23.1%,-5.3,-0.3,0.9%,-14.4%
CCOC(=O)c1ccc(Nc2nc(=O)c3cccnc3s2)cc1,28.2µM*,-2.1%,-0.1,4.8,28.3%,-5.7%
O=S(=O)(Nc1ccccc1OC(F)F)c1ccc(S(=O)(=O)N2CCCC2)cc1,19.6%[12.7 µM],-3.2%,0.7,24.2,34.6%,-4.5%
CCOC(=O)Cc1c(C)nc2c(-c3ccc(OC)cc3)c(C)nn2c1C,-3.1%,13.8%,9.7,5.2,29.6%,-3.7%
CC(C)NC1=C(Cl)C(=O)c2ccccc2C1=O,20µM*,25.1µM*,u,u,15.8µM*,39.8µM*
O=C(/C=C(\O)c1ccccc1)c1ccccc1O,-39.4%[2.33 µM],x,x,x,x,x
COc1ccc(C2c3ccc4ccccc4c3Oc3ncn4nc(Cc5ccccc5)nc4c32)cc1OC (stereo not given),7.08µM*,-8.5%,-0.8,7.5,8.7%,-4.8%
O=C(COc1ccc(F)cc1)N/N=C/c1cccc2cccnc12,x,x,u,-85.6*,35.9%,89.1µM*
SMILES,G9a inh,BAZ2B block,Six1-Eya2 inh,CtBP-E1A blk,HP1b chromo inh,JMJD2A Tudor
O=C(CCc1ccccc1)NNC(=S)NC(=O)c1ccc(Cl)cc1,1.58µM*,8.7%,0.5,2.2,-20.6%,-35.6%
CN(C)C(=O)CSc1nnc([C@H](Cc2ccccc2)NC(=O)OC(C)(C)C)o1,39.8µM*,-0.2%,12.0,9.3,-9.5%,-6.2%
CN(CC(=O)Nc1cccc(F)c1)CC(=O)Nc1ccccc1-c1ccccc1,x,x,-4.3,6.4,39.3%,-19.3%
Cc1cccc(N(C)C(=O)CCS(=O)(=O)c2cccc3nonc23)c1,12.2%[12.7 µM],10.5%,4.4,2.4,17.0%,-5.7%
Cc1ncc2c(n1)NC(=O)NC2,x,x,4.2,0.7,14.3%,-6.9%
O=C(Nc1ccc(CN2CCOCC2)cc1)c1ccc(Cl)cc1Cl,16.6%[59 µM],2.5%,5.5,-10.7,47.1%,-3.0%
O=C(NCc1ccco1)c1cnn2c1NC(c1ccc(Br)cc1)CC2C(F)(F)F (stereo not given),50.1µM*,u,-26.8,-8.4,u,u
S=C(NN=C1CCCCCC1)Nc1ccc(Cl)cc1,28.2µM*,-2.1%,0.2,6.2,-18.0%,100µM*
CCN(C(=O)COC(=O)CCOc1ccc(C(C)(C)C)cc1)c1c(N)n(Cc2ccccc2)c(=O)[nH]c1=O,x,x,7.0,-12.0,27.6%,-10.4%
CCCc1ccc(C(=O)NNc2ccccc2F)cc1,56.2µM*,-14.1%,4.9,x,62.9%,-9.6%
Cc1cc(C)nc(NS(=O)(=O)c2ccc(NC(=O)Cn3c(=O)oc4ccccc43)cc2)n1,79.4µM*,7.4%,-5.7,3.6,43.3%,-3.4%
CN(C)S(=O)(=O)c1cccc(NC(=O)COC(=O)/C=C/c2ccc(Br)o2)c1,44.7µM*,-33.3%,-4.2,-5.9,u,-14.0%[11.4 µM]
COC(=O)c1ccsc1-n1cc(C#N)c(=O)n(C)c1=O,18.0%,1.9%,3.8,x,33.5%,-10.8%
CCN1CCCC1CNC(=O)c1cc(NC(C)=O)c(N(C)C)cc1OC (stereo not given),21.7%[59 µM],2.8%,3.5,10.9,23.6%,-3.8%
O=C(/C=C/c1ccc([N+](=O)[O-])cc1)N(c1ccccn1)C1CCCCC1,5.62µM*,x,-21.6,-2.3,u,56.2µM*
COc1cc(NS(=O)(=O)c2ccc3oc(=O)c4ncn(C)c4c3c2)cc(OC)c1,-10.8%[59 µM],-14.0%,x,x,37.6%,-2.1%
CCOC(=O)NC1(Nc2cccc(Cl)c2)Oc2ccccc2O1,2µM*,2.9%,-3.1,3.6,u,39.8µM*

# Assay outcomes as filed in PubChem BioAssay.
